# Shown are actives, neighbours in structure and some others; about 5.3% of the full set was active somewhere.
# FMDV inh – foot and mouth disease virus antiviral activity; 410,000 tested, 1.2% active; FMDV antiviral cell-based qHTS; Potency, µM (titrated, usually from 57.9 µM), for inactives: at the top dose activity change, negative = inhibition, hits mostly inhibitors; AID 1159524; calls by dose curve; tested in HEK293T cells; also: read-out not given here; nearly all actives have a fitted effect of over 45% in size
# LASV entry inh – Lassa virus entry inhibition; Lassa virus pseudotype entry inhibition, cell reporter; Potency, µM (highest dose often 37.9 µM), without a hit: at the top dose activity change, negative = inhibition, hits mostly inhibitors; 300,000 tested, 1.2% active; calls by dose curve; tested in HEK293 cells; also: nearly all actives have a fitted effect of over 50% in size
# HCV inhibitor – inhibitors of hepatitis C virus infection. Huh7.5.1 HCVcc-Cre infection, luciferase reporter, 44 h. Potency, µM (doses to about 41.8 µM), inactives show top-dose activity change, negative = inhibition, hits mostly inhibitors. 340,000 tested, 3.4% active. AID 651820; active = well fitted inhibition curve with a large enough effect; inconclusive = small, poorly fitted or top-dose-only effect, or another doubt; inactive = no such curve, though single readings can be large or run the other way
#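 After 44 h co-culture of compound, cells and HCVcc-Cre (~0.5 moi), substrate is added for 15 min at room temperature and luciferase measured over 15 sec. Cells were seeded at 1,000/well and pre-cultured 4 h.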
# Marburg entry inh – Marburg virus entry inhibition; Marburg virus pseudotyped entry inhibition, cell reporter; Potency, µM (series often up to 37.8 µM), inactives show at the highest dose activity change, negative = inhibition, hits mostly inhibitors; 300,000 tested, 1.8% active; AID 540276; calls by dose curve; tested in HEK293 cells
# VACV mCherry inh – inhibitors of vaccinia virus infection (mCherry reporter signal); AID 720579; Vaccinia virus mCherry reporter infection, fluorescence; Potency, µM (top dose mostly 36.5 µM), for the others: at the top dose activity change, negative = inhibition, usual class: inhibitors; 310,000 tested, 0.63% active; calls by dose curve; tested in A549 cells; also: nearly all actives have a fitted effect of over 35% in size
# VACV Venus inh – inhibitors of vaccinia virus (Venus reporter); Vaccinia virus Venus reporter expression, fluorescence; Potency, µM (doses to about 36.5 µM), without a hit: at the top dose activity change, negative = inhibition, usual class: inhibitors; 330,000 tested, 0.46% active; AID 720580; calls by dose curve; tested in A549 cells; also: nearly all actives have a fitted effect of over 30% in size
# Numbers without * were called inactive; i = inactive; ? = inconclusive; nt = no result shown; [ ] = dose if it differs, or a comment. % is scaled to controls: 0 for no effect and ±100 for the full control effect; potency is read from the fitted curve at half-maximal effect.
SMILES,FMDV inh,LASV entry inh,HCV inhibitor,Marburg entry inh,VACV mCherry inh,VACV Venus inh
COc1cc(-c2cccc(OC)c2OC)cc2c1OCCN(Cc1cn[nH]c1-c1ccc(Cl)cc1)C2,-17%,nt,nt,nt,-9%,-26%
COCCNC(=O)C(c1cccs1)N(C(=O)Cn1nnc2ccccc21)c1ccccc1 (centres undefined),14%,6%,16%,20%,-26%,-17%
CC(C)CC(C(=O)NCC1CCCO1)N(C(=O)Cn1nnc(-c2ccc(F)cc2)n1)c1cccc(C(F)(F)F)c1 (centres undefined),15%,-1%,18%,?,nt,nt
CCOC(=O)C1=C(NC(=S)NC(=O)c2ccccc2)c2ccccc2CC1C(C)C (centres undefined),0%,0.89µM*,?,0.79µM*,?,-9%
O=C(c1cccc(S(=O)(=O)N2CCc3ccccc3C2)c1)N1CCN(c2ccccc2)CC1,?,16µM*,?,?,-9%,-28%
CN(Cc1cccc(-c2ccncc2)c1)C(=O)Oc1ccccc1Cl,20µM*,nt,nt,nt,i,-12%
Cc1cc(N2CCOCC2)nc2ccc(NC(=S)NCCC(C)C)cc12,-19%,?,10µM*,-20%[46.1 µM],?,-28%
C[n+]1ccnc2cc(Cl)ccc21,nt,nt,nt,nt,11µM*,2.2µM*
COc1cccc(CC(=O)Nc2ccc3nc(C)sc3c2)c1,37%,3%,-4%,?,-12%,-4%
COc1ccc2c(c1)-c1nc(/N=C/c3ccccc3O)sc1CC2,-7%,19%,10µM*,19%,-7%,-17%
O=C(CSc1nc2ccccc2c(=O)n1-c1ccc(F)cc1)NCc1ccco1,-22%,-1%,-16%,?,nt,nt
Cc1cc(OCc2cc(C(=O)N(Cc3nccn3C)C(C)C)no2)cc(C)c1Cl,11%,-27%[46.1 µM],11µM*,?,?,-24%
Cc1cc(C)c2ccccc2n1,nt,nt,nt,nt,-15%,-13%
Cc1ccc2c(c1)C1CN(C)CCC1N2C(=O)CCCN1C(=O)c2cccc3cccc(c23)C1=O (centres undefined),-3%,7%,?,7.9µM*,27%,-4%
Cc1ccnn1CC(=O)N1CCOc2c(cc(-c3csc4ccccc34)cc2OC2CCOC2)C1 (centres undefined),0%,nt,nt,nt,-7%,-2%
COC1=CC(=O)C(OC)=C(OC)C1=O,?,16µM*,?,?,?,-29%
Cc1nc2cc(OC(=O)N(C)Cc3cccc(-c4ccncc4)c3)ccc2s1,28µM*,nt,nt,nt,12%,-17%
CN(Cc1cccc(-c2ccncc2)c1)C(=O)Oc1ccccc1Cc1ccccc1,22µM*,nt,nt,nt,2%,-21%
Fc1ccc(-c2cc3nc4c(c(N5CCOCC5)n3n2)CCCC4)cc1,nt,?,?,?,-27%,-20%
COC(=O)C1=C(C)N(Cc2ccco2)C(=O)NC1c1ccc(Br)cc1 (centres undefined),nt,3%[14.3 µM],nt,?,nt,nt
COc1ccccc1-c1cc(NC=O)c2ncc(-c3cccc(C(C)=O)c3)n2c1,-27%,nt,nt,nt,7.9µM*,?
COc1cc(CNC(=O)c2ccc3oc(C(C)C)nc3c2)cc(OC)c1,-3%,nt,-29%,nt,nt,nt
O=c1[nH]c(=O)n(Cc2ccccc2)c2c1C(C(F)(F)F)(C(F)(F)F)N=C(c1ccco1)N2,?,15%,-1%,-6%,nt,nt
CCc1ccc(Nc2ncc3c(n2)CC(C)CC3=O)cc1 (centres undefined),73%,?,-3%,?,-2%,-7%
COc1ccc(NC(=O)CSc2nc(N)c(C(=O)Nc3ccc(N(C)C)cc3)s2)cc1,8%,-19%,?,?,nt,?
SMILES,FMDV inh,LASV entry inh,HCV inhibitor,Marburg entry inh,VACV mCherry inh,VACV Venus inh
N#Cc1c(-c2ccco2)cc(-c2cccnc2)nc1N,-20%,-14%,11µM*,?,nt,nt
CCN(CC(=O)Nc1cccc(OC)c1)c1ncnc2sc(C)c(C)c12,20µM*,-26%,?,?,-17%,-22%
CC1=Nc2cc(C(=O)NCCc3ccc(Cl)cc3)ccc2Sc2ccc(C)cc21,-2%,?,nt,7.9µM*,?,?
Cc1ccc(S(=O)(=O)N(C)C)cc1NC(=S)NC(=O)C12CC3CC(CC(C3)C1)C2,?,-17%,16µM*,?,i,-9%
CCCCCCCC/C=C\C/C=C\C/C=C\CCCC(=O)O,-3%[6.7 µM],nt,nt,nt,i[3.33 µM],-6%[3.33 µM]
Cc1[nH]n(-c2ccccc2)c(=O)c1/C=N/Nc1nncc(-c2ccccc2)n1,nt,4.1µM*,0.56µM*,4.1µM*,4µM*,?
CCCCN(C)C(=O)c1ccc2c(c1)NC(=O)C(CC(C)C)N2 (centres undefined),-6%,3%[46.1 µM],nt,nt,-11%,-12%
CC1CC(C)CN(S(=O)(=O)c2ccc(C(=O)N3CCN(c4ccccc4)CC3)cc2)C1 (centres undefined),nt,?,10µM*,?,-14%,0%
COc1ccc(N(C(=O)CCl)C(C(=O)NCCc2ccccc2)c2cccs2)cc1Cl (centres undefined),20µM*,26µM*,0.56µM*,?,?,10µM*
C[n+]1ccnc2ccccc21,nt,nt,nt,nt,7.9µM*,2.2µM*
Nc1[nH]c(=S)nc2nnsc12,nt,nt,nt,nt,-20%,-12%
Cc1onc(-c2ccccc2)c1-c1nnc(COC(=O)c2ccc(F)cc2)o1,-22%,nt,nt,nt,i,-13%
Cc1[nH]n(-c2ccc(Br)cc2)c(=O)c1/C=N/NC(=O)c1ccccc1,-5%,nt,?,nt,nt,nt
C/C(=N\N=C1\NC(=O)C(Cc2ccccc2)S1)c1ccccc1 (centres undefined),3%,2.3µM*,-17%,25%,nt,nt
O=c1cc2c(c(-c3ccccc3)n1Cc1ccccc1)[C@@H](CCO)NC2,-24%,nt,-20%,nt,i,-12%
Nc1ccc(C(=O)OCc2nc3ccccc3s2)cc1,18%,7%[46.1 µM],4%,?,i,-11%
COC[C@H]1O[C@]2(c3ccccc3)CO[C@@H]1[C@@H](C=Cc1ccccc1)C2,nt,?,nt,26%[14.2 µM],nt,nt
Cc1cc2c(cc(C(=O)OC(C(=O)NC3CCCCC3)C(C)C)n2C)o1 (centres undefined),-29%,nt,16µM*,nt,nt,nt
CCC(CC)c1nnc(NC(=O)c2cccc(S(=O)(=O)N3CCc4ccccc43)c2)s1,nt,?,17%,-22%,-13%,-10%
COc1ccc(CN(CCC(c2ccccc2)c2ccco2)C(=O)c2ccco2)cc1 (centres undefined),-19%,?,-22%,10µM*,i,-7%
Cc1ccccc1S(=O)(=O)Oc1ccc2ccc(O)cc2c1,19%,nt,22µM*,nt,nt,nt
CCOc1cc(CNC(=O)CN2CCSc3ccccc32)cc(OCC)c1OCC,0%,6%[46.1 µM],nt,nt,1%,9%

# High-throughput results: PubChem, National Center for Advancing Translational Sciences (NCATS)
